This note sets out measurements from PubChem BioAssay (NCI).

About 83,000 compounds went through this panel and 20% of them were active in at least one assay; those are over-represented in the sample as a whole.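 Step 1: grow cells in 96-well plates. Step 2: add test compound at a single concentration. Step 3: incubate 48 h. Step 4: record percent growth.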 Values without a mark were called inactive. Active and inactive are the calls of the source. How the source made its calls: active means growth percent below 10; inactive means the rest.

Test in all cases: NCI-60 one-dose screen, 48 h (100 = growth as untreated, 0 = no growth, -100 = all killed)
What all share (details): 10 µM unless noted

Assay [1] relates to T-47D breast.
Assay [2] relates to BT-549 breast.
Assay [3] deals with MDA-MB-435 melanoma.
Assay [4] relates to SW-620 colon.
Assay [5] has as its system MCF7 breast.
The subject of assay [6] is HCT-116 colon.
Assay [7] deals with HCC-2998 colon.
Assay [8] concerns KM12 colon.
For assay [9], the system named is MDA-MB-468 breast.

With `COc1ccccc1NC(=O)N/N=C/c1c[nH]c2ccccc12`, the growth in [1] is 36.2%; in [2] it was 15.5%; in [3] it was -22.8% (active); in assay [4] it was 35.9%; in assay [5], 6.55% (active); in assay [6] it was 10.4%. Further, the figures for the growth in [7], in assay [8] and in [9] were 6.44% (active), 3.61% (active) and -6.01% (active), respectively.
Take `O=C(c1ccc(Cl)cc1)C1[C@H](c2ccccc2Cl)[C@@H](c2ccccc2)NC12C(=O)Nc1ccc(Br)cc12` (some centres undefined): the growth in assay [1] is -83.4% (active); in assay [2] it was -95.1% (active); in assay [3], -93.4% (active); in assay [4] it was -84.1% (active); in assay [5], -48.7% (active); in assay [6], -98.9% (active). For the same compound, the growth is -94.2% (active) in [7], -51.8% (active) in assay [8] and -83.2% (active) in [9].
`O=C(Nc1ccc(F)cc1)Nc1nc2ccc([N+](=O)[O-])cc2s1`: the growth was -18.1% (active) in assay [1]; -53.2% (active) in [2]; 0.0184% (active) in assay [3]; 7.92% (active) in assay [4]; 1.6% (active) in assay [5]; 1.02% (active) in assay [6]. For the same compound, the growth in assay [7] was 11.8%; in [8], 9.04% (active); in assay [9], -23.4% (active).
Take `O=C(/C=C1\C(=O)N(Cc2ccccc2)c2ccccc21)c1cc2ccccc2oc1=O`: the growth in assay [1] is 40.3%; in assay [2], 97.1%; in assay [3] it was 107%; in [4], 24.2%; in assay [5], 29.8%; in [6] it was 82.9%. Besides, the growth in assay [7] was 113%; in [8] it was 91.2%; in assay [9] it was 29.6%.
As for `O=C(N=Nc1c(O)[nH]c2ccc(Cl)cc12)c1ccc2nc(-c3ccc(Cl)cc3)[nH]c2c1`, the growth in assay [1] is -2.02% (active); in assay [2], 49%; in assay [3], -32.9% (active); in assay [4] it was 3.1% (active); in assay [5], 1.03% (active); in assay [6], 9.89% (active). The growth in [7] is -34.6% (active); in assay [8], 42.3%; in assay [9] it was -80.7% (active).
Turning to `CC(C)(C)c1cc(-c2cc(-c3ccccc3)[nH]c(=O)c2C#N)cc(C(C)(C)C)c1`, the growth in assay [1] is 36.4%; in assay [2], -3.78% (active); in [3] it was 56.9%; in assay [4], 66.1%; in assay [5], 71.8%; in assay [6], -35% (active). The growth is 59.8% in assay [7], 81.3% in [8] and 37.8% in [9].
Turning to `COc1ccc(N=Nc2c(N)nn3c(-c4ccc(F)cc4)ccnc23)cc1`, the growth was 61.1% in assay [1]; 96.4% in [2]; 56.2% in [3]; 44.5% in [4]; 55.4% in assay [5]; 71.4% in [6]. Also, the growth was 108% in [7], 86.2% in assay [8] and 44.2% in [9].
Consider `N#C/C(=C1/C(=O)Nc2ccccc21)c1nnc(NC(=O)c2ccc(-n3c(=O)[nH]c4ccccc4c3=O)cc2)s1`, for which the growth in assay [1] is 6.13% (active); in [2], 12.1%; in assay [3], -85.5% (active); in [4], 65.4%; in assay [5] it was 7.69% (active); in assay [6], 22.8%. The growth in assay [7] was 32.5%; in [8] it was 21.4%; in assay [9], 12.9%.
Turning to `COc1cc(NC(=O)CSc2nnc(-c3ccc(-c4nc5ccc(Cl)cc5[nH]4)cc3)o2)cc(OC)c1OC`, the growth was 41.5% in assay [1]; 70.7% in [2]; -20.3% (active) in [3]; 40.1% in assay [4]; 6.03% (active) in assay [5]; 33.2% in [6]. Further, the values for the growth in assay [7], in [8] and in assay [9] were 68.9%, 30.8% and 3.14% (active), respectively.
For the compound `COc1ccc2[nH]cc(-c3cc4nc(-c5cn(C)c6ncccc56)cc(N)n4n3)c2c1`, the growth is 33.3% in assay [1]; -8.26% (active) in assay [2]; 52.5% in assay [3]; -53.3% (active) in assay [4]; -24.8% (active) in [5]; -81.3% (active) in [6]. For the same compound, the results for the growth in assay [7], in assay [8] and in assay [9] were -96.5% (active), -66.2% (active) and -75.9% (active), respectively.
With `CCCCC[C@@H]1C/C=C(\C)[C@@H](O)C(C)(C)C(=O)[C@@H](C)/C=C(\C)[C@@H]2C[C@H](O)C[C@](O)(CC(=O)O1)O2`, the growth in assay [1] was 13.5%; in [2] it was 18.8%; in assay [3], 24%; in [4], 47.3%; in assay [5], 7.53% (active); in assay [6], 43%. Also, the growth in assay [7] was 57.1%; in assay [8], 44.6%; in assay [9], -21.2% (active).
Take `COc1c2c(c(Br)c3c1C(CCc1ccccc1)N(C)CC3)OCO2` (centres undefined): the growth in [1] is 33.6%; in assay [2], 3.17% (active); in assay [3], 13.9%; in [4] it was 11.9%; in [5], 18.6%; in [6], 11%. In addition, the growth in [7] was 27.4%; in assay [8], 11.4%; in [9], 41.8%.
Consider `Cc1ccc(Cl)cc1NC(=O)N/C(N)=N/c1nc2ccccc2s1`, for which the growth in assay [1] is 32.4%; in assay [2], -7.19% (active); in assay [3], -63.9% (active); in assay [4], 1.84% (active); in assay [5] it was 4.25% (active); in assay [6], -51.9% (active). In addition, the growth is -14.8% (active) in assay [7], -28.7% (active) in assay [8] and -30.1% (active) in assay [9].
`CC(C)C[C@H](NC(=O)[C@@H]1CCCCCCCCCCC(=O)N[C@@H](CC(=O)N2CCC[C@@H]2C2CCCC2)C(=O)N1)B(O)O`: the growth was -20% (active) in assay [1]; -79.2% (active) in assay [2]; -57.3% (active) in [3]; 4.22% (active) in assay [4]; -28.2% (active) in assay [5]; -80% (active) in assay [6]. Also, the results for the growth in assay [7], in [8] and in assay [9] were -100% (active), -35.7% (active) and -70.6% (active), respectively.
Consider `Clc1ccc(-c2nc3ccc(-c4nnc(SCc5ccccc5)o4)cc3[nH]2)cc1`, for which the growth in assay [1] was 7.8% (active); in [2], 58.7%; in assay [3], 62.6%; in [4], 12.9%; in assay [5] it was 8.62% (active); in assay [6] it was 2.75% (active). The growth was 39.4% in assay [7], 35.5% in assay [8] and 11% in assay [9].
In the case of `O=C(Cn1c(-c2ccccc2)nc2ccccc21)N=Nc1c(O)[nH]c2ccc(Br)cc12`, the growth in [1] is -59.4% (active); in [2], -53.7% (active); in [3] it was -32.3% (active); in [4] it was 11.9%; in assay [5], -18.6% (active); in assay [6] it was 1.09% (active). The results for the growth in assay [7], in assay [8] and in [9] were 0.134% (active), 15% and -53.4% (active), respectively.
Regarding `COC(=O)c1cc(C(C)=O)n2c3ccccc3c3ccccc3c12`, the growth in [1] is 54.6%; in [2] it was 38.5%; in assay [3] it was 93%; in assay [4] it was 89.3%; in assay [5], 59.6%; in [6], 50.3%. Further, the growth was 91.4% in assay [7], 86% in [8] and 65.8% in assay [9].
For `COc1ccc(NC(=O)CSc2nnc(-c3ccc(-c4nc5ccccc5[nH]4)cc3)o2)cc1`, the growth in assay [1] is 78.6%; in [2], 27.3%; in assay [3], 20.9%; in [4], 11.4%; in assay [5] it was 13.8%; in assay [6], 2.37% (active). Moreover, the growth in [7] is 92.7%; in assay [8] it was 30.5%; in assay [9], 86.5%.
As for `O=C(Cc1c(-c2cccc([N+](=O)[O-])c2)n(-c2ncnc3c2c(-c2ccccc2)c(-c2ccccc2)n3Cc2ccccc2)[nH]c1=O)c1ccc(Cl)c(Cl)c1`, the growth in assay [1] is 0.846% (active); in [2], 63.7%; in assay [3], 19.9%; in [4], 56.1%; in [5] it was 24.7%; in assay [6], 32.3%. Also, the growth in [7] is 26.7%; in [8], 24.7%; in [9], -10.4% (active).
Consider `N#CC1=C(c2cccs2)Nc2c(c(-c3ccccc3)nn2-c2ccccc2)C12C(=O)Nc1ccccc12` (centres undefined), for which the growth in [1] was 17.3%; in [2], -41.8% (active); in assay [3], 28.3%; in [4], 8.74% (active); in [5] it was 31.4%; in assay [6], 5.53% (active). The growth in [7] was 38.1%; in assay [8] it was 9.03% (active); in assay [9] it was -9.71% (active).
On to `O=C(O)CC1S/C(=N/N=C/c2nc3ccccc3s2)NC1=O` (centres undefined), for which the growth in assay [1] is 85.4%; in [2], 98.2%; in assay [3], 102%; in assay [4], 104%; in assay [5], 60.9%; in assay [6] it was 71.1%. In addition, the growth in [7] is 106%; in assay [8], 90.6%; in assay [9], 104%.
